Hits are enriched below; roughly 9.2% of the tested compounds scored in any of these assays.
NPC1 promoter act: NPC1 promoter activation; AID 485313; actives 2.4% (n = 320,000); Huh7 NPC1 promoter luciferase reporter, 24 h; Potency, µM (series often up to 9.22 µM), for the others: at the highest dose activation, most hits filed as activators; further: % of control where 0% means no effect; nearly all actives have a fitted effect of over 60% in size
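Stably transfected Huh7 (NPC1 promoter→luciferase), 1500 cells/well in Opti-MEM + 10% FBS, 2 h settle, then compound 24 h at 37 °C. Luminescence after 10 min with Amplite reagent.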
ELG1 repair inh: ELG1-dependent DNA repair inhibition. HEK293T ELG1-luciferase reporter, luminescence, 16 h; DNA damage induced by 5-fluorouridine. Potency, µM (titrated, usually from 46.1 µM), for inactives: at the top dose activity change, negative = inhibition, actives largely listed as inhibitors. actives 2.3% (n = 330,000). AID 504467; further: on the % scale 0 is the no-effect control and ±100 the full control effect; nearly all actives have a fitted effect of over 55% in size
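HEK293T cells expressing luciferase-tagged ELG1 (2,000/well) received 5-Fluorouridine plus compound or DMSO for 16 hr at 37 °C. Luciferase was read by ONE-Glo luminescence after 30 min at room temperature.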
Rab9 prom act: Rab9 promoter activation. Huh7 Rab9 promoter-luciferase reporter, luminescence, 24 h. Potency, µM (titrated, usually from 9.22 µM), for inactives: at the highest dose activation, negative = inhibition, usual class: activators. actives 2.8% (n = 320,000); further: % of control where 0% means no effect; nearly all actives have a fitted effect of over 60% in size
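Rab9 promoter-driven luciferase in stably transfected Huh7 cells; 1500 cells/well rested 2 h, exposed to compound in DMSO for 24 h at 37 °C, 5% CO2. Luminescence read 10 min after adding luciferase reagent at ambient temperature.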
ELG1 genotoxic: genotoxicity induction in ELG1-luciferase HEK293T cells; HEK293T ELG1-luciferase reporter, luminescence, 16 h; Potency, µM (doses to about 46 µM), inactives show top-dose activity change, positive = activation, usual class: activators; actives 1.3% (n = 330,000); AID 504466; further: % of control where 0% means no effect; nearly all actives have a fitted effect of over 60% in size
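16 hr compound incubation (37 °C, 5% CO2) of HEK293T cells carrying luciferase-tagged ELG1; luciferase then measured by ONE-Glo luminescence after 30 min at RT.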
FLuc modulator: firefly luciferase modulation, counter-screen for miR-21 project; actives 6.9% (n = 360,000); Potency, µM (highest dose often 57.5 µM), for inactives: top-dose activity change, negative = inhibition, usual class: inhibitors; purified FLuc, Km substrates, luminescence inhibition;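 further: plate controls were vehicle for no effect and reference inhibitor for full effect; nearly all actives have a fitted effect of over 55% in size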
Target sequence (P08659 whole entry, looked up): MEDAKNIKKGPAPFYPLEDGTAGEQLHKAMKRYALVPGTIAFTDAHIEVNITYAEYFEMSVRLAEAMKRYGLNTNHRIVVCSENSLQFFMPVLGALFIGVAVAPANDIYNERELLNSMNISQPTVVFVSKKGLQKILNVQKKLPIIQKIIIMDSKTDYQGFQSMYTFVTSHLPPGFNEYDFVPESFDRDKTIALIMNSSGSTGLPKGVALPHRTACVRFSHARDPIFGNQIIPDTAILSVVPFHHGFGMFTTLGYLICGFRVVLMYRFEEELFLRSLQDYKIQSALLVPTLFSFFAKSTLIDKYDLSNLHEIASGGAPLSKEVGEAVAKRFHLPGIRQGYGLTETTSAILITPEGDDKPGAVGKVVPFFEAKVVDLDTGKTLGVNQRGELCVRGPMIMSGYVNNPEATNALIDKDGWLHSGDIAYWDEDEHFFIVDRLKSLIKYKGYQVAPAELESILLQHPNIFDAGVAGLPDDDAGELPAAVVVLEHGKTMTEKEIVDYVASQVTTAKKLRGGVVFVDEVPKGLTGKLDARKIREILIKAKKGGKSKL
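Biochemical qHTS of compounds, final roughly 60 µM downward over six points, against 10 nM purified firefly luciferase using Km concentrations of substrates (10 uM D-luciferin, 10 uM ATP) in Tris acetate pH 7.5 buffer; luminescence output.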
SMN2 splice enh: increases expression of the SMN2 splice variant. actives 2.8% (n = 210,000). Potency, µM (top dose mostly 46.1 µM), for inactives: top-dose activity change, positive = activation, hits mostly activators. HEK293 SMN2-luciferase splicing reporter, luminescence, 30-36 h; further: % of control where 0% means no effect; nearly all actives have a fitted effect of over 55% in size
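HEK293 cells carry an SMN2 minigene-luciferase reporter in which exon 7 inclusion puts luciferase in frame. Cells were seeded at 2000 cells/well, attached for 10-12 hours, then exposed to compounds for 30-36 hours at 37C before ONE-Glo luminescence.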
Numbers without * were called inactive; ? = inconclusive; / = no result given; [ ] = dose if it differs, or a comment. The call rests on the fitted dose curve; in most records, active means well fitted curve in the direction sought with a large enough effect; inconclusive means small, poorly fitted or top-dose-only effect, or another doubt; inactive means no such curve, though single readings can be large; an effect the other way counts as inactive or inconclusive. Potency means the concentration at half of the fitted maximal effect.

SMILES | NPC1 promoter act | ELG1 repair inh | Rab9 prom act | ELG1 genotoxic | FLuc modulator | SMN2 splice enh
COc1ccc(C2=CC(=O)C[C@H](c3ccc(F)cc3)C2)cc1OC | -1% | ? | -4% | 0% | 2% | /
CCOC(=O)N1CCN(C(=O)CSc2nnc(-c3ccc(C(C)(C)C)cc3)o2)CC1 | -1% | -8% | -1% | 0% | 3.4µM* | -12%
CCc1ccc(OCC(=O)Nc2ncn[nH]2)c(Br)c1 | / | / | / | / | 1.1µM* | ?
COc1ccc(-n2nc(C(=O)Nc3ccc(C)cn3)c3c4ccccc4n(C)c3c2=O)cc1 | / | / | / | / | -2% | -3%
COCCCNC(=O)CN1C(=O)c2c(c3ccccc3n2C)C1c1ccc(OC)cc1 (centres undefined) | / | / | / | / | 3% | /
COc1cc(OC)cc(C(=O)Nc2ccc(-c3nc4ccccc4s3)cc2C)c1 | / | / | / | / | -6% | 10%
C[C@@H](C(=O)Nc1ccc2ccccc2c1)[C@H]1C[C@]1(C)[C@H](NC(=O)c1cccnc1)c1ccccc1 | -5% | 18µM* | 0% | -9% | 2% | -13%
COc1ccc(Oc2ncc3nc(-c4cccs4)c(=O)n(Cc4cccs4)c3n2)cc1 | / | / | / | / | / | 0%
O=C(O)c1cc(-c2ccc3c(c2)OCCO3)n[nH]1 | -6% | 9% | 0% | 3% | 11µM* | /
O=C(Nc1ccc2[nH]ccc2c1)c1ccccc1 | 0.56µM* | ? | 1.4µM* | ? | 3.4µM* | /
CCOCCOC(=O)c1ccc2c(c1)N(Cc1ccccc1C#N)C(=O)c1ccccc1S2(=O)=O | / | / | / | / | 5% | /
CS(=O)(=O)N1CCN(c2ccccc2NC(=O)c2cc(Br)ccc2Cl)CC1 | 0% | ? | -2% | -12% | -1% | -11%
Cc1ccsc1/C=C1\SC(=S)N(CC2CCCO2)C1=O (centres undefined) | 13% | ? | ? | ? | 11µM* | 18%
COc1ccc(C(=O)NCc2nnc(SCC(=O)Nc3ccc(C)cc3)n2-c2ccccc2)cc1 | / | / | / | / | -2% | 32%
COc1ccc(NC(=O)c2oc3ccccc3c2NC(=O)C2CC2)cc1 | 0% | -22% | -1% | -1% | ? | -12%
Cc1cc(-c2nnc(CSc3nnc(NC(=O)c4ccc(C(C)(C)C)cc4)s3)o2)ccc1[N+](=O)[O-] | 2.5µM* | ? | ? | ? | 1.7µM* | /
N#C/C(=C\c1ccccc1)C(=O)Nc1ccccn1 | 0% | 12% | 5% | 0% | 15µM* | /
O=c1c2ccccc2nnn1COc1cccc2ccccc12 | ? | ? | 4µM* | 13% | 17µM* | 18%
CC(=O)Nc1nc2c(C)cc(NC(=O)C3CCCCC3)cc2s1 | 2.2µM* | ? | 1.8µM* | ? | / | /
CCN(CC)c1ccc(/C=C/C(=O)C2C(=O)C=C(C)OC2=O)cc1 (centres undefined) | 1.6µM* | ? | 2.8µM* | ? | 8.5µM* | ?
Cc1ccc(-c2cc3ncc4c(n3n2)-c2cc(Cl)ccc2OC4)cc1 | / | / | / | / | 2% | 3%
COC(=O)c1ccccc1NC(=O)c1ccc(-c2ccc(Br)cc2)o1 | 10% | ? | 0.79µM* | 1.8µM* | -7% | 28%
CCOc1ccccc1/C=C/C(=O)NCC(=O)N1CCC(N(C)C2CCCCC2C)CC1 (centres undefined) | 8% | 19% | -4% | 0% | 0% | /
CC1CN(S(=O)(=O)c2cc(C(=O)N(CCc3ccccc3)Cc3ccccc3)ccc2Cl)CC(C)O1 (centres undefined) | -2% | 23µM* | -4% | -11% | 2% | /
c1ccc2sc(N3CN(CCN4CCOCC4)CN(c4nc5ccccc5s4)C3)nc2c1 | 14% | 17% | 18% | 3% | -1% | -7%
COc1nc(C)ccc1-c1noc(-c2ccncc2)n1 | ? | ? | ? | ? | 13µM* | 14µM*
COc1ccc(-c2noc(-c3ccc(Br)o3)n2)cc1 | 3.2µM* | ? | 2µM* | ? | 2.4µM* | /
COC(=O)c1ccc(/C=C/c2nc3ccccc3c(=O)[nH]2)cc1 | 0.5µM* | ? | 1.1µM* | ? | 0.67µM* | /

Compound activity (PubChem BioAssay)
